Active and inactive are the calls of the source. How the source made its calls: active means hit-call score of the fitted dose curve at least 0.9, where 1 is the maximum; inactive means score below 0.9.

Sequence of Myc proto-oncogene protein (Homo sapiens) (P01106 whole entry, looked up): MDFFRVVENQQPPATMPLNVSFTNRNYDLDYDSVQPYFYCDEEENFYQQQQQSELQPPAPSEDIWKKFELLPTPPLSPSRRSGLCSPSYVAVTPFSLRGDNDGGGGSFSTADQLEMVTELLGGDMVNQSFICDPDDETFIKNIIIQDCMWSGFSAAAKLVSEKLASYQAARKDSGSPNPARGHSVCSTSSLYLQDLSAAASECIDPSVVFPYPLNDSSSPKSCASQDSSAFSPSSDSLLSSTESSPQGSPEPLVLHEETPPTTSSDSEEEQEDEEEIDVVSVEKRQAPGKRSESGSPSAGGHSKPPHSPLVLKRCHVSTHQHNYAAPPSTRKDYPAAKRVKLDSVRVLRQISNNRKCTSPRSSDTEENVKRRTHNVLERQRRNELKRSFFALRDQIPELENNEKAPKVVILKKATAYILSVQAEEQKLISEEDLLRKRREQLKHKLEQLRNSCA

The first assay concerns the target Myc proto-oncogene protein (Homo sapiens) (UniProt P01106). Put plainly: ATG_Myc_CIS: Attagene CIS-FACTORIAL HepG2 Assay for human Myelocytomatosis (Myc) Proto-Oncogene Transcription Factor (AID 2282990). As to conditions: HepG2, Attagene cis-reporter transcription factor activity; actives raise or lower the signal. In a few lines: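 HepG2, transient MRTU transfection (cis promoters, endogenous TFs); 24 h dosing; TriZol RNA → oligo(dT) RT → PCR → 6-FAM primer extension → HpaI cut → CE. Bidirectional fit vs DMSO.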
Take `CC/C=C\C#N`: the compound was classed as inactive.

As to `CCOC(=O)CC(C)C`, the call was inactive.

Regarding `CC/C=C\CCOC(C)OCC` (centres undefined), the result was inactive.

In the case of `O=C(C=Cc1ccccc1)OCCCc1ccccc1`, the result was inactive.

With `CC(=N[Si](C)(C)C)O[Si](C)(C)C`, the outcome was inactive.

For the compound `CN(C)CCC=C1c2ccccc2CCc2ccccc21`, the result was inactive.

As to `CCC=C(C)C=O`, the outcome was inactive.

In the case of `[Cu+]`, the call was inactive.

Take `c1coc(CNc2ncnc3nc[nH]c23)c1`: the compound was classed as inactive.

`S=c1[nH][nH]c(=S)s1`: the result was inactive.

Take `CCCOC(=O)CC`: the outcome was inactive.

Turning to `CC(C)(C)c1cccc(O)c1`, the call was inactive.

As to `CCCc1ccc(O)cc1`, the compound was called inactive.

In the case of `COc1ccc(OC)cc1`, the call was inactive.

On to `N=C1N=C(N)c2ccccc21`, for which the outcome was inactive.

As to `CC(=O)CCC(=O)O`, the compound was called inactive.

For the compound `CCCCCC(=O)O[C@]1(C(C)=O)CC[C@H]2[C@@H]3CCC4=CC(=O)CC[C@]4(C)[C@H]3CC[C@@]21C`, the compound was classed as inactive.

Regarding `O=C1OC2(c3ccc(O)cc3Oc3cc(O)ccc32)c2ccccc21`, the compound was classed as inactive.

`CC1=CC(O)CC(C)(C)C1` (centres undefined): the compound was classed as inactive.

For `CCCCCCOC(C)=O`, the outcome was inactive.

Turning to `OCCCO`, the compound was called inactive.

As to `CCCC[N+](C)(CCCC)CCCC`, the compound was called inactive.

As for `CCCCOC(=O)C(C)OC(=O)CCC` (centres undefined), the compound was called inactive.

`CC(=O)CC(=O)N(C)C`: the result was inactive.

Take `Nc1ccc(N)c([N+](=O)[O-])c1`: the outcome was inactive.

With `OC[C@H]1O[C@@H](O[C@H]2[C@H](O)[C@@H](O)[C@H](O)O[C@@H]2CO)[C@H](O)[C@@H](O)[C@H]1O`, the call was inactive.

`CC(C)(CO)CO`: the outcome was inactive.

On to `C/C=C(\C)C(=O)OC/C=C(\C)CCC=C(C)C`, for which the compound was classed as inactive.

On to `NC(=O)c1cnccn1`, for which the compound was called inactive.

Regarding `CC/C=C\CCOC(=O)C(C)C`, the outcome was inactive.

On to `C[C@H](CCC(=O)O)[C@H]1CC[C@H]2[C@@H]3CC[C@@H]4C[C@H](O)CC[C@]4(C)[C@H]3CC[C@]12C`, for which the AC50 was 156 µM (active).

As to `CCCCCCC(C)O` (centres undefined), the result was inactive.

`O=C(OCc1ccccc1)c1ccccc1O`: the call was inactive.

Consider `CC(=O)c1ccc(C)cc1`, for which the result was inactive.

As to `CC(C)N(c1ccccc1)C(C)C`, the compound was classed as inactive.

System in the next assay: not listed separately
In words: ATG_NF_kB_CIS: Attagene CIS-FACTORIAL HepG2 Assay for human Nuclear Factor Kappa B (NF-kB) (AID 2282991). As to conditions: HepG2 Attagene cis-factorial NF-kB reporter mRNA; actives raise or lower the signal. A digest of the protocol: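 Endpoint from a 52-component multiplexed HepG2 reporter panel: cis-regulated transcription units transiently transfected, 24 h dosing, reporter mRNA quantified by RT-PCR and capillary electrophoresis, scored as increase or decrease against DMSO.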
On to `CC/C=C\C#N`, for which the outcome was inactive.

`O=C(C=Cc1ccccc1)OCCCc1ccccc1`: the compound was called inactive.

As for `CC(=N[Si](C)(C)C)O[Si](C)(C)C`, the call was inactive.

Take `CCC=C(C)C=O`: the outcome was inactive.

Take `S=c1[nH][nH]c(=S)s1`: the call was inactive.

On to `CCCc1ccc(O)cc1`, for which the compound was classed as inactive.

`COc1ccc(OC)cc1`: the result was inactive.

In the case of `CC1=CC(O)CC(C)(C)C1` (centres undefined), the outcome was inactive.

Consider `CCCCCCOC(C)=O`, for which the call was inactive.

As for `OCCCO`, the compound was classed as inactive.

Take `CCCCOC(=O)C(C)OC(=O)CCC` (centres undefined): the compound was classed as inactive.

On to `NC(=O)c1cnccn1`, for which the compound was classed as inactive.

With `CC/C=C\CCOC(=O)C(C)C`, the call was inactive.

Regarding `O=C(OCc1ccccc1)c1ccccc1O`, the compound was classed as inactive.

Regarding `CC(C)N(c1ccccc1)C(C)C`, the result was inactive.

System in another assay: not listed separately
In words: ATG_NRF2_ARE_CIS: Attagene CIS-FACTORIAL HepG2 Assay for human Nuclear Factor Erythroid 2 Related Factor 2 (NFR2) response to Antioxidant Response Elements (ARE) (AID 2282992).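 On AC50: reporter mRNA level measured by RT-PCR and capillary electrophoresis fluorescence.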 The following applies: HepG2 Attagene ARE/NRF2 reporter, transcription factor activity; actives raise or lower the signal. A digest of the protocol: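 Multiplexed reporter mRNA profiling in HepG2 after a 24 h chemical exposure. Curves fitted in both directions relative to DMSO negative control.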
Regarding `CC/C=C\C#N`, the result was inactive.

Take `CCOC(=O)CC(C)C`: the compound was classed as inactive.

For the compound `CC/C=C\CCOC(C)OCC` (centres undefined), the result was inactive.

For `O=C(C=Cc1ccccc1)OCCCc1ccccc1`, the AC50 is 58 µM (active).

`CC(=N[Si](C)(C)C)O[Si](C)(C)C`: the call was inactive.

Consider `CN(C)CCC=C1c2ccccc2CCc2ccccc21`, for which the AC50 was 33.4 µM (active).

On to `CCC=C(C)C=O`, for which the call was inactive.

Consider `[Cu+]`, for which the AC50 was 2.29 µM (active).

`c1coc(CNc2ncnc3nc[nH]c23)c1`: the half-maximal activity concentration (AC50) is 33.8 µM (active).

As for `S=c1[nH][nH]c(=S)s1`, the compound was classed as inactive.

As to `CCCOC(=O)CC`, the call was inactive.

As for `CC(C)(C)c1cccc(O)c1`, the compound was called inactive.

In the case of `CCCc1ccc(O)cc1`, the AC50 was 36 µM (active).

For the compound `COc1ccc(OC)cc1`, the compound was classed as inactive.

As to `N=C1N=C(N)c2ccccc21`, the call was inactive.

In the case of `CC(=O)CCC(=O)O`, the compound was called inactive.

Consider `CCCCCC(=O)O[C@]1(C(C)=O)CC[C@H]2[C@@H]3CCC4=CC(=O)CC[C@]4(C)[C@H]3CC[C@@]21C`, for which the AC50 was 12.6 µM (active).

Regarding `O=C1OC2(c3ccc(O)cc3Oc3cc(O)ccc32)c2ccccc21`, the compound was called inactive.

As for `CC1=CC(O)CC(C)(C)C1` (centres undefined), the compound was called inactive.

Take `CCCCCCOC(C)=O`: the call was inactive.

As to `OCCCO`, the compound was classed as inactive.

As for `CCCC[N+](C)(CCCC)CCCC`, the result was inactive.

In the case of `CCCCOC(=O)C(C)OC(=O)CCC` (centres undefined), the result was inactive.

In the case of `CC(=O)CC(=O)N(C)C`, the compound was called inactive.

In the case of `OC[C@H]1O[C@@H](O[C@H]2[C@H](O)[C@@H](O)[C@H](O)O[C@@H]2CO)[C@H](O)[C@@H](O)[C@H]1O`, the compound was called inactive.

Consider `CC(C)(CO)CO`, for which the compound was classed as inactive.

For `C/C=C(\C)C(=O)OC/C=C(\C)CCC=C(C)C`, the half-maximal activity concentration (AC50) was 100 µM (active).

Consider `NC(=O)c1cnccn1`, for which the result was inactive.

In the case of `CC/C=C\CCOC(=O)C(C)C`, the compound was classed as inactive.

`C[C@H](CCC(=O)O)[C@H]1CC[C@H]2[C@@H]3CC[C@@H]4C[C@H](O)CC[C@]4(C)[C@H]3CC[C@]12C`: the AC50 was 45.4 µM (active).

Regarding `CCCCCCC(C)O` (centres undefined), the outcome was inactive.

As to `O=C(OCc1ccccc1)c1ccccc1O`, the AC50 was 64.4 µM (active).

In the case of `CC(=O)c1ccc(C)cc1`, the result was inactive.

With `CC(C)N(c1ccccc1)C(C)C`, the compound was classed as inactive.

System in another assay: not listed separately
In words: ATG_Oct_MLP_CIS: Attagene CIS-FACTORIAL HepG2 Assay for human Octamer-Binding Transcription Factor (Oct) (AID 2282993). As to conditions: HepG2 Attagene cis-factorial Oct reporter, mRNA; actives raise or lower the signal. In a few lines:
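Readout is reporter transcript level from RT-PCR with fluorescent primer extension and capillary electrophoresis, fitted in both directions against DMSO. Transfected HepG2 reporter units report endogenous factor activity after 24 h dosing.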
For `CC/C=C\C#N`, the compound was classed as inactive.

Turning to `CCOC(=O)CC(C)C`, the outcome was inactive.

Turning to `CC/C=C\CCOC(C)OCC` (centres undefined), the result was inactive.

Consider `O=C(C=Cc1ccccc1)OCCCc1ccccc1`, for which the compound was classed as inactive.

For the compound `CC(=N[Si](C)(C)C)O[Si](C)(C)C`, the result was inactive.

Turning to `CN(C)CCC=C1c2ccccc2CCc2ccccc21`, the concentration at half-maximal activity (AC50) is 24.6 µM (active).

On to `CCC=C(C)C=O`, for which the compound was called inactive.

Regarding `[Cu+]`, the result was inactive.

As for `c1coc(CNc2ncnc3nc[nH]c23)c1`, the compound was classed as inactive.

Regarding `S=c1[nH][nH]c(=S)s1`, the outcome was inactive.

Turning to `CCCOC(=O)CC`, the outcome was inactive.

For `CC(C)(C)c1cccc(O)c1`, the call was inactive.

On to `CCCc1ccc(O)cc1`, for which the result was inactive.

For `COc1ccc(OC)cc1`, the compound was called inactive.

For `N=C1N=C(N)c2ccccc21`, the compound was classed as inactive.

For the compound `CC(=O)CCC(=O)O`, the compound was classed as inactive.

In the case of `CCCCCC(=O)O[C@]1(C(C)=O)CC[C@H]2[C@@H]3CCC4=CC(=O)CC[C@]4(C)[C@H]3CC[C@@]21C`, the outcome was inactive.

Turning to `O=C1OC2(c3ccc(O)cc3Oc3cc(O)ccc32)c2ccccc21`, the compound was classed as inactive.

On to `CC1=CC(O)CC(C)(C)C1` (centres undefined), for which the outcome was inactive.

On to `CCCCCCOC(C)=O`, for which the outcome was inactive.

In the case of `OCCCO`, the compound was classed as inactive.

Turning to `CCCC[N+](C)(CCCC)CCCC`, the call was inactive.

Turning to `CCCCOC(=O)C(C)OC(=O)CCC` (centres undefined), the result was inactive.

Consider `CC(=O)CC(=O)N(C)C`, for which the compound was called inactive.

As to `Nc1ccc(N)c([N+](=O)[O-])c1`, the call was inactive.

`OC[C@H]1O[C@@H](O[C@H]2[C@H](O)[C@@H](O)[C@H](O)O[C@@H]2CO)[C@H](O)[C@@H](O)[C@H]1O`: the compound was called inactive.

Turning to `CC(C)(CO)CO`, the call was inactive.

In the case of `C/C=C(\C)C(=O)OC/C=C(\C)CCC=C(C)C`, the call was inactive.

Consider `NC(=O)c1cnccn1`, for which the result was inactive.

Regarding `CC/C=C\CCOC(=O)C(C)C`, the compound was classed as inactive.

On to `C[C@H](CCC(=O)O)[C@H]1CC[C@H]2[C@@H]3CC[C@@H]4C[C@H](O)CC[C@]4(C)[C@H]3CC[C@]12C`, for which the compound was called inactive.

Consider `CCCCCCC(C)O` (centres undefined), for which the compound was called inactive.

Turning to `O=C(OCc1ccccc1)c1ccccc1O`, the result was inactive.

As for `CC(=O)c1ccc(C)cc1`, the result was inactive.

In the case of `CC(C)N(c1ccccc1)C(C)C`, the outcome was inactive.

The term AC50 denotes the concentration at which the activity in the assay is half-maximal.

These data come from PubChem BioAssay (EPA / NIEHS).
